The record followed here is the supplement of paper PMC6555819.

Assay in all cases: PBM binding z-score (relative to random genomic background probes); higher = stronger binding; sequences stand for … in GC…GCGATTGACAGCGTAGAATGAAGG
Assay [1] concerns RARb homodimer (NR concentration 270 nM). An outline of the steps:
(§1)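 On custom Agilent 4×180K arrays, double-stranded probes with 34-nt variable regions carried direct-repeat seeds, single-nucleotide variants, half-site ablations or random human genomic background. Ligand-free nuclear receptor dimers were applied for 1 h, and binding was read with antibodies against each partner (one per run). Binding z-scores come from regression-normalized fluorescence, with the random background probes as reference.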

Assay [2] concerns RARg:RXRa (NR concentration 270 nM, RXRa partner concentration 90 nM). An outline of the steps:
as §1

The test system of assay [3] is RARg homodimer (NR concentration 270 nM). An outline of the steps:
as §1

Assay [4] deals with RXRa DBDmut IVT, anti-RXR (DBD mutation: RXRa K156A/R161A, NR concentration 90 nM). An outline of the steps: as §1
Assay [5] deals with RXRa homodimer (NR concentration 180 nM). In short, it runs like this: as §1
Assay [6] deals with THRa:RXRa (NR concentration 90 nM, RXRa partner concentration 90 nM). In short, it runs like this: as §1
The subject of assay [7] is THRa homodimer (NR concentration 90 nM). An outline of the steps:
as §1

Assay [8] has as its system VDR homodimer (NR concentration 270 nM). In short, it runs like this: as §1

With ACTAGCAGGCCAAGGGTCTCTCAAGATTAGTCCG, the PBM binding z-score in assay [1] was -0.0592; in assay [2], -0.0301; in assay [3], 0.272; in assay [4] it was -0.533; in assay [5], 0.0173; in assay [6] it was -0.234. Further, the PBM binding z-score in assay [7] is -0.93; in assay [8] it was -0.872.
GCGAGTGGGGCATCAGCAGGTTACCATAACTTAA: the PBM binding z-score in assay [1] is 0.915; in assay [2] it was 1.05; in assay [3] it was 0.378; in assay [4] it was -0.215; in assay [5] it was 0.32; in assay [6], 0.958. Moreover, the PBM binding z-score in assay [7] was 0.127; in assay [8], -0.291.
On to CCTTTCGGGTCACTCCAGGTTATAGCATCGGAGT, for which the PBM binding z-score in assay [1] was 3.43; in assay [2], 4.46; in assay [3], 4.55; in assay [4], 2.36; in assay [5], 4.03; in assay [6] it was 5.16. The PBM binding z-score came to 3.18 in assay [7] and 1.87 in assay [8].
ATCGAAAGGTCGAGGTCAGTATAGAGAAAGGGAA: the PBM binding z-score in assay [1] was found to be 4.73; in assay [2] it was 5.69; in assay [3], 6.16; in assay [4] it was 2.01; in assay [5] it was 5.46; in assay [6], 3.84. The PBM binding z-score was determined as 1.93 in assay [7] and 2.73 in assay [8].
Consider CCTTACGGGTCACCGACAGGTTATAGCATTTGGA, for which the PBM binding z-score in assay [1] is 3.79; in assay [2] it was 6.61; in assay [3] it was 5.55; in assay [4], 1.12; in assay [5] it was 6.11; in assay [6], 3.23. The PBM binding z-score worked out at 0.772 in assay [7] and 1.09 in assay [8].
For CCTTACGTGTCAAGGTTATAGCACGGGTGGTACG, the PBM binding z-score in assay [1] was 1.28; in assay [2], 1.34; in assay [3] it was 1.35; in assay [4], -0.145; in assay [5], 1.11; in assay [6], 1.57. In addition, the PBM binding z-score stood at 0.906 in assay [7] and 0.926 in assay [8].
GGAACGAGGGCAATTTGATAGCAGAGTTTGATGG: the PBM binding z-score amounted to 0.804 in assay [1]; 1.04 in assay [2]; 1.25 in assay [3]; 1.74 in assay [4]; 0.881 in assay [5]; 0.709 in assay [6]. Also, the figures for the PBM binding z-score in assay [7] and in assay [8] were -0.191 and 0.777, respectively.
Regarding CCTAGTTGGTCATGAGGTCACACACCGGATATGA, the PBM binding z-score in assay [1] turned out to be 4.66; in assay [2], 5.3; in assay [3], 4.46; in assay [4], 2; in assay [5], 5.17; in assay [6], 4.72. In addition, the results for the PBM binding z-score in assay [7] and in assay [8] were 5.35 and 4.1, respectively.
Consider ATCTCTAGGTAACAAGTTCAGGGAAAGAGAGGAC, for which the PBM binding z-score worked out at 1.98 in assay [1]; 1.77 in assay [2]; 1.62 in assay [3]; 1.06 in assay [4]; 1.23 in assay [5]; 1.85 in assay [6]. The figures for the PBM binding z-score in assay [7] and in assay [8] were 1.01 and 2.78, respectively.
Take CGAACCAGGTCAAGGACAGTGAATCTCCGCACGC: the PBM binding z-score was found to be 3.09 in assay [1]; 3.99 in assay [2]; 4.33 in assay [3]; 2.23 in assay [4]; 3.47 in assay [5]; 3.82 in assay [6]. Besides, the PBM binding z-score in assay [7] was 2.79; in assay [8], 1.05.
As for TCGAGTAGGTTAATCGGGGCATTCAGCCAACATA, the PBM binding z-score in assay [1] is 0.592; in assay [2], 0.49; in assay [3], 0.334; in assay [4], 0.443; in assay [5], 0.518; in assay [6], 1.99. The results for the PBM binding z-score in assay [7] and in assay [8] were -0.373 and 0.184, respectively.
Regarding GCTCGGAGGACAAGGACAGAGCTTTGTCCGTAGA, the PBM binding z-score in assay [1] is 0.139; in assay [2] it was -0.0807; in assay [3] it was 0.418; in assay [4], -0.45; in assay [5] it was -0.592; in assay [6], 1.31. Moreover, the PBM binding z-score was 0.61 in assay [7] and -0.639 in assay [8].
Regarding CATACAGGGTCAGCTAGGCCAGTGTAGGGACGGC, the PBM binding z-score in assay [1] came to 3.34; in assay [2], 4.2; in assay [3], 4.67; in assay [4], 1.57; in assay [5] it was 3.89; in assay [6], 3.07. Further, the PBM binding z-score in assay [7] was found to be 0.856; in assay [8], 1.07.
Turning to GCTGCTAGGTCAGGTTGGTCAGCTAGCGGGTACG, the PBM binding z-score in assay [1] amounted to 2.7; in assay [2] it was 2.69; in assay [3], 3.44; in assay [4], 0.414; in assay [5], 0.963; in assay [6] it was 1.71. The PBM binding z-score in assay [7] was 0.421; in assay [8] it was -0.146.
